Screens deposited in PubChem BioAssay by National Center for Advancing Translational Sciences (NCATS).
This is a sample that favours compounds with a hit; in the whole collection about 4.2% have one here.
ALOX12 inh – blocks human arachidonate 12S-lipoxygenase | actives 1.1% (n = 580,000) | P18054 | Potency, µM (doses to about 108 µM), hits mostly inhibitors | purified 12hLO, xylenol orange hydroperoxide absorbance
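Hydroperoxide product was detected by ferrous iron/xylenol orange as the 573 to 405 nm absorbance ratio. Arachidonic acid at 40 uM (final) was turned over for 30 min at room temperature by 150 nM human 12hLO, pH 7.0 Hepes buffer, after 15 min compound preincubation.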
VDR inh – inhibitors of human vitamin D receptor; P11473; VDR-SRC2-3 peptide fluorescence polarization, 2 h; Potency, µM, actives largely listed as inhibitors; actives 0.93% (n = 400,000); AID 504847
Target sequence (P11473 whole entry, looked up): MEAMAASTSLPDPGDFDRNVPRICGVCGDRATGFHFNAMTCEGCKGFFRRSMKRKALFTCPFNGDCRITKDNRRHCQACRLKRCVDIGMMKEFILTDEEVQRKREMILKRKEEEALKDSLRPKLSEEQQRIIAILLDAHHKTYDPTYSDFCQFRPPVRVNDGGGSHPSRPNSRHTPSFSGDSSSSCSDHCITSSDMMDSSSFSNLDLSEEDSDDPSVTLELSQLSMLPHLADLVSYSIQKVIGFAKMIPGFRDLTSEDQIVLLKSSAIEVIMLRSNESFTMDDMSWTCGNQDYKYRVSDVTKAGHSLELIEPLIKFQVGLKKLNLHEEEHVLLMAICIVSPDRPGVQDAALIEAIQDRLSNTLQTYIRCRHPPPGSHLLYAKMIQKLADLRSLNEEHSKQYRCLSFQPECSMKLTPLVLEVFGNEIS
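FP read-out; VDR + SRC2-3 coactivator peptide; 23 nl compound by pintool; 2 h RT incubation; reagents held at 4 deg C, protected from light.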
Sfp inh – inhibitors of Bacillus subtilis Sfp phosphopantetheinyl transferase; Q9F4F7; Biochemical Sfp PPTase activity, qHTS; Potency, µM, usual class: inhibitors; actives 3.5% (n = 310,000); AID 1490;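 note: the enzyme is Sfp with the accession as filed and its product quenches rhodamine fluorescence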
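With Hepes-Na pH 7.6 buffer containing 10 mM MgCl2, Sfp (15 nM) modified BHQ-2-YbbR (12.5 uM) using rhodamine-CoA (5 uM). Two reads 30 minutes apart at 525/598 nm yielded each well's rate.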
PLK1 PBD block – blocks phosphopeptide binding to human PLK1 polo-box domain; AID 720504; actives 2.8% (n = 360,000); Potency, µM, most hits filed as inhibitors; P53350; Plk1 PBD binding of FITC phosphopeptide, fluorescence polarization; note: series mostly up to about 57 µM; nearly all actives have a fitted effect of over 65% in size
Hits are given with their value; . = inactive; ? = inconclusive; / = no result shown; [ ] = remark or other dose. Calls come from the whole dose curve; as a rule, active = well fitted curve in the direction sought with a large enough effect; inconclusive = small, poorly fitted or top-dose-only effect, or another doubt; inactive = no such curve, though single readings can be large; an effect the other way counts as inactive or inconclusive.

SMILES	ALOX12 inh	VDR inh	Sfp inh	PLK1 PBD block
CCc1ccccc1NC(=O)CSc1nc(-c2cccc(Cl)c2)nc2c1Cc1c(CO)cnc(C)c1O2	.	.	/	/
Cc1ccc(NC(=O)CC2S/C(=N/c3nccs3)N(C)C2=O)cc1C (stereo not given)	.	.	.	.
O=C(O)c1cnc(-c2ccccc2)nc1Sc1ccc(Cl)cc1Cl	.	?	.	26.7µM
Cc1ccc(NC(=O)CN2CCOCC2)cc1S(=O)(=O)N1CCCCC1	.	.	/	.
CSc1nc(S(=O)(=O)c2ccc(C)cc2)c(N2CCOCC2)s1	?	/	/	.
COCCN(C(=O)CSc1nc2ccccc2s1)c1c(N)n(Cc2ccccc2)c(=O)[nH]c1=O	.	79µM	/	?
Cc1sc2nc(CSc3nnnn3-c3ccc(Cl)cc3)[nH]c(=O)c2c1C	.	.	79µM	.
Cc1c(Cl)cccc1NC(=O)N1CCN(C(=O)c2ccco2)CC1	.	.	.	17µM
Cc1cccc(C(=O)N/N=C/c2ccccn2)c1	.	.	45µM	.
CCCOc1ccc(C2CC(=O)Nc3c2c(C)nn3-c2nncc(-c3cccc(OC)c3)n2)cc1OC (stereo not given)	.	.	/	/
CC(=O)N1CCC[C@H]1C(=O)NCC1Cc2cc(Cl)cc(-c3ccc4[nH]ccc4c3)c2O1 (stereo not given in full)	.	/	/	/
Cc1ccc(/C=N/Nc2ccc(S(=O)(=O)Nc3ccccc3C(=O)O)cc2[N+](=O)[O-])o1	14.1µM	/	/	/
O=C(O)c1ccc2c(c1)CC(=O)N2Cc1ccc(F)cc1	11µM	/	/	/
COc1ccc(C(C(=O)NC2CCCC2)N2CCc3ccccc32)cc1 (stereo not given)	?	.	.	.
CCOC(=O)N1CCN(S(=O)(=O)c2ccc(Cl)cc2)CC1	.	.	.	.
COc1ccc(-c2ccc(/C=C3\C(=O)N(c4ccccc4)N=C3c3ccccc3)o2)c([N+](=O)[O-])c1	.	.	.	?
Nc1ccccc1N=Cc1ccc(-c2cccc(Cl)c2)o1	.	.	32µM	?
COc1ccc(N2CCC(CNC(=S)Nc3c(C)cc(C)cc3C)C2)cc1 (stereo not given)	?	.	?	12µM
CS(=O)(=O)Nc1cccc(-c2nc(NCc3ccccc3)c3ccccc3n2)c1	?	50µM	.	/
CCOc1ccc(Cl)cc1S(=O)(=O)n1nnc2ccccc21	.	.	.	26.7µM
Cc1cccc(-c2cc(C(=O)NCc3ccccn3)c3ccccc3n2)c1	.	.	.	.
[N-]=C=C1C(=O)NC(=O)C([n+]2ccc(-c3ccncc3)cc2)C1c1ccccc1C(F)(F)F (stereo not given)	?	28µM	50µM	?
O=C(Nc1ccccc1C(=O)Nc1nnc(C(F)(F)F)s1)c1ccccc1Cl	?	.	.	26.7µM
CC(C)NC(=S)N/N=C/C1=CCC2CC1C2(C)C (stereo not given)	35µM	.	.	.
Cc1nn(CC(=O)OCC(=O)Nc2ccccc2[N+](=O)[O-])c(C)c1[N+](=O)[O-]	.	.	.	.
SMILES	ALOX12 inh	VDR inh	Sfp inh	PLK1 PBD block
COCC(=O)NC[C@H]1O[C@@H](CO)[C@@H](O)[C@H]1N(C)CCc1ccccn1	.	/	/	/
Clc1ccc(-[n+]2c(-c3cccc(Br)c3)[nH]c3nc4ccccc4nc32)cc1	.	.	.	.
O=C(Nc1nccs1)c1cc(N2CCOCC2)nc2ccccc12	.	.	.	.
COc1cc(/C=C2\C(=N)N3N=C(S(C)(=O)=O)SC3=NC2=O)ccc1OC(=O)c1ccco1	?	79.4µM	.	?
O=C(Cc1ccc(Br)cc1)Nc1ccc(S(=O)(=O)NCC2CCCO2)cc1 (stereo not given)	.	?	.	24µM
CN(NC(=O)/C=C/C(=O)O)c1ncc(C(F)(F)F)cc1Cl	?	.	56µM	.
N#Cc1cccc(C(=O)NC2CCCN(c3cc(-c4ccc(F)cc4)[nH]n3)C2)c1 (stereo not given)	.	/	/	/
COc1ccccc1OCCOc1ccc(/C=C2/C(=N)N3OC(C)=CC3=NC2=O)cc1OC	.	.	.	.
O=C(CCC[C@@H]1[C@H]2CCCN3CCC[C@@H](CN1Cc1ccccc1)[C@@H]23)NCCCn1cccn1	.	/	/	/
CCOc1cc(/C=C2\C(=O)N(c3ccc(C(N)=O)cc3)N=C2C)ccc1OC(=O)c1cccs1	/	50µM	56µM	?
COc1cccc(Nc2nc(-c3ccc(CNC(C)=O)cc3)cs2)c1	15.8µM	/	/	/
CSc1ccc(NC(=O)c2ccc3c(c2)N(C)C2CCCCN2C3=O)cc1 (stereo not given)	.	/	/	/
COc1ccc(Br)c(C(=O)N[C@@H]2C=C(C(=O)N[C@H](C)C(N)=O)C[C@@H](O)[C@@H]2O)c1	.	/	/	/
CC(C)CN(C(=O)COC(=O)c1ccccc1SCC(=O)N1CCCC1)C1CCS(=O)(=O)C1 (stereo not given)	.	.	/	.
CCOC(=O)C1=C(C)NC(=O)NC1c1c(C)nn(-c2ccccc2)c1Cl (stereo not given)	?	.	20µM	.
COc1cc(CN2CC(=O)N(c3cc(Cl)ccc3C)C2=S)cc(OC)c1OC	.	?	.	15µM
CC1=C(C(=O)OCc2ccccc2)C(c2ccccc2[N+](=O)[O-])NC(=O)N1C (stereo not given)	15.8µM	.	.	.
CC(=O)Nc1cccc(NC(=O)c2ccc(C(=O)Nc3cccc(NC(C)=O)c3)nc2)c1	.	.	.	.
O=C(CCN1c2ccccc2Sc2ccccc21)OCc1nnc(-c2ccccc2)o1	.	.	.	.
O=C(N[C@@H]1CCC[C@@H]1C(=O)N1CCSCC1)c1ccncc1	.	/	/	/
S=C(Cc1cccnc1)N1CCOCC1	/	?	.	24µM
S=C(N/N=C1\CCc2ccccc21)NC1CCCCC1	45µM	.	.	.
COc1ccc2c(c1)SCCC2=O	.	.	.	.
Cn1nc(C(F)(F)F)c(/C=N/OC(=O)c2ccccc2)c1Sc1ccc(Cl)cc1	.	89.1µM	.	.
Cc1ccc2cc(CN(CC3CCCO3)C(=O)C(C)C)c(=O)[nH]c2c1 (stereo not given)	.	.	.	.
SMILES	ALOX12 inh	VDR inh	Sfp inh	PLK1 PBD block
O=c1cc(O)c(-c2ccccc2Cl)c(Cl)[nH]1	.	.	89µM	.
c1cncc(CNc2nc(-c3ccc4c(c3)OCO4)nc3ccccc23)c1	.	.	.	/
COc1ccc(-c2cc(C(=O)NC3CCNCC3)c3c(C)nn(-c4ccccc4)c3n2)cc1	25µM	/	/	/
CCOc1ccc(Nc2nc(C)c(NC(=O)c3ccc(C)cc3)c(Nc3ccc(OCC)cc3)n2)cc1	22µM	.	/	/
Cc1cccc(OCCc2c(C)[nH]c(=S)[nH]c2=O)c1	?	.	.	?
CC[C@]1(c2ccccc2)C(=O)N(C(=O)OC)N1C(=O)OC	.	?	.	11µM
COC(=O)c1ccc(Oc2c(C)oc3cc(OC(=O)c4ccco4)ccc3c2=O)cc1	.	/	/	/
Oc1ccc(Br)cc1C=Nc1ccc(Cl)cc1	.	.	.	21µM
CCCn1c2ccccc2c2cnn(CC(=O)NC3CCCCC3C)c(=O)c21 (stereo not given)	.	.	.	.
CCN(CC)S(=O)(=O)c1ccc(NC2=NS(=O)(=O)c3ccccc32)cc1	.	.	.	.
O=S(=O)(c1ccccc1)N1N=C(c2ccc(Br)cc2)CC1c1ccco1 (stereo not given)	.	?	.	3µM
